# In the library only some 3.5% were active in any assay of this set; here they are far more common.
# CHRM1 agonist = activates human CHRM1 receptor | CHO-K1 hM1, Fluo-8 calcium fluorescence, agonist mode; 0% DMSO, 100% acetylcholine EC100 | activation, % at 3 µM | hit rate 0.33% among 360,000 | AID 588814;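 active = activation above the run's mean compound activation plus 3 SD, cut at about 16% in these data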;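 note: peak over basal fluorescence ratio within a 140 s kinetic read after compound addition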
# Target sequence (P11229 whole entry, looked up): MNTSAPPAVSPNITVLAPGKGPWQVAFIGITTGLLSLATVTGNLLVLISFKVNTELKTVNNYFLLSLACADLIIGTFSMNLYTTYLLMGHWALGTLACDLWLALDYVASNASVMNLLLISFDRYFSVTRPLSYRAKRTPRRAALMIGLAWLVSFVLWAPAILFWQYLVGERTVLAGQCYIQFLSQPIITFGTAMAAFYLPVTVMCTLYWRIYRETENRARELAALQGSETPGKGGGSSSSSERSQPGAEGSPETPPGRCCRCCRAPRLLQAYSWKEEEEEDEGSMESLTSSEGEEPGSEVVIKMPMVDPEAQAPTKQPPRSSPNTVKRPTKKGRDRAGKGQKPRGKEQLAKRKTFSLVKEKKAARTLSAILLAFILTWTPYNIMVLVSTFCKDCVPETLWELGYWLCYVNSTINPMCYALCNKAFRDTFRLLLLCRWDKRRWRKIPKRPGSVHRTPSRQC
# CHRM1 antagonist = human CHRM1 antagonism; P11229; CHO-K1 hM1, Fluo-8 calcium fluorescence, ACh EC80 antagonist; inhibition, % at 3 µM; hit rate 1.3% among 360,000; AID 588852;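 active = percent inhibition above its own plate's cutoff, namely the mean of that plate's compound wells plus 3 SD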;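 note: peak over basal fluorescence ratio during 140 s after agonist addition; 0% = ACh EC80 plus DMSO and 100% = DMSO alone without agonist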
# CHRM1 PAM = positive allosteric modulators of human M1 muscarinic receptor; hit rate 0.088% among 360,000; P11229; activation, % at 3 µM; CHO-K1 hM1, Fluo-8 calcium fluorescence, ACh EC20; 0% = ACh EC20, 100% = maximal ACh; AID 588819; in the data active = activation above about 19%, passing the limit was not always enough
# Myeloid diff MLP = promotes myeloid progenitor differentiation; calls only at 10 µM; ER-HoxA9 myeloid progenitors, lysozyme-GFP differentiation, flow cytometry; hit rate 1% among 360,000; AID 624256;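 active = normalized GFP-positive differentiation at or above the plate's own cutoff, the solvent-only control mean plus 3 SD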;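 note: cells exposed to compound for four days before flow analysis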
# ATG4B inh = inhibitors of human ATG4B cysteine protease. inhibition, % at 8.33 µM. hit rate 0.51% among 340,000. Q9Y4P1. ATG4B cleavage of LC3-PLA2, NBD-HPC fluorescence, 1 h; in the data active = inhibition above about 40%
# SKN-1 inh = blocks SKN-1 activity in C. elegans; inhibition, % at 21.8 µM; hit rate 0.49% among 360,000; C. elegans VP596 Pgst-4::GFP/RFP ratio, acrylamide-induced, 24 h;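 active = interference check ratio from 0.5 to 1.5 plus GFP to RFP signal ratio inhibition reaching or exceeding a fixed threshold, cut at about 30% in these data, passing the limit was not always enough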
# The depositor's hits bear a star; i = inactive; / = no result shown; + = active, no number.
SMILES,CHRM1 agonist,CHRM1 antagonist,CHRM1 PAM,Myeloid diff MLP,ATG4B inh,SKN-1 inh
CCCCN(C)CCCNC(=O)c1ccc2c(c1)N(CC)C(=O)c1ccccc1S2=O (stereo not drawn),-9.5,46.9*,-23.9,i,-2.0,7.9
Cc1ccc2nc(NC(=S)NC(=O)c3ccco3)sc2c1,4.9,-8.5,5.9,i,-4.2,5.8
CCCN1C(=O)/C(=C/c2c(NCCCOC(C)C)nc3c(C)cccn3c2=O)SC1=S,3.0,17.8,-0.7,+,3.8,15.3
COC(=O)c1ccccc1S(=O)(=O)N(Cc1cc2ccc(OC)cc2[nH]c1=O)CC1CCCO1 (stereo not drawn),-5.6,0.2,2.6,i,1.1,5.6
CCOC(=O)c1ccc[n+](C(C)C(=O)c2ccc(-c3ccccc3)cc2)c1 (stereo not drawn),-6.9,11.8,-19.2,i,3.4,9.2
Fc1ccc(-c2nnn3c2nc(NCc2ccccc2)c2ccccc23)cc1,-2.9,-19.3,4.3,i,-3.0,10.8
COc1ccc(C2Nc3ccccc3C(=O)N2NS(C)(=O)=O)c(OC)c1 (stereo not drawn),-3.0,-3.6,3.1,i,-2.8,0.6
CC(=O)c1c(C)[nH]c(C(=O)OCC(=O)Nc2ccc(Cl)cc2[N+](=O)[O-])c1C,-1.1,33.5*,-12.5,i,-4.2,9.1
CC(=O)Nc1nc2ccc(Br)cc2s1,-2.7,-14.9,11.1,i,14.3,35.2*
CCc1c(C)nc(SCC(=O)NNC(=O)c2ccco2)[nH]c1=O,-3.0,2.3,-2.2,+,-5.1,-4.0
COc1ccc(-c2ccc3nnc(SCC(N)=O)n3n2)cc1,-3.3,-7.5,2.5,i,1.9,11.4
CC1CCN(CCCNC(=O)c2ccc3c(=O)n(Cc4ccc(Cl)cc4)c(=S)[nH]c3c2)CC1,-7.1,-2.8,2.8,i,-2.4,9.3
Cc1nn(Cc2ccccc2)c(Cl)c1/C=C/C(=O)OC(C)C(=O)N1CCCC1 (stereo not drawn),-6.1,36.6*,-20.0,i,-2.6,4.5
CC(C)OC(=O)N(C)C[C@@H]1OCc2cnnn2CCCC(=O)N([C@@H](C)CO)C[C@@H]1C,-4.8,-17.7,8.1,i,/,7.2
O=C(CN1CCN(CCOCCO)CC1)N1c2ccccc2Sc2ccc(Cl)cc21,-6.5,92.9*,-21.1,i,-8.1,-1.6
COc1ccc2c(c1)OC/C(=C/c1cccs1)C2=O,-10.8,-15.2,5.8,i,17.4,53.6*
Cc1ccc(Cl)c(NC(=O)COC(=O)c2cc[n+]([O-])cc2)c1Cl,3.3,-8.2,14.9,i,5.3,3.9
COc1cccc(CNc2ccc(F)c([N+](=O)[O-])c2)c1O,2.5,89.9*,-14.6,i,0.0,-4.3
O=[N+]([O-])c1cccc(COc2ccc(CN3CCOCC3)cc2)c1,-3.7,48.8*,-26.1,i,-6.7,14.2
CCN(CC)C1=CC2=CC(=C(C#N)C#N)CCC2CC1 (stereo not drawn),229.7*,63.3*,-31.6,+,-113.0,-59.0
CC(C)(C)NC(=O)COC(=O)c1cc(S(=O)(=O)N2CCCCC2)ccc1N1CCOCC1,-2.6,-14.3,4.6,i,-15.3,-2.2
COc1cccc(C(=O)C2CCCN(CC3=Cc4cc(OC)ccc4OC3)C2)c1 (stereo not drawn),-10.0,41.9*,-30.4,i,3.8,-6.6
Nc1cn(C2OC(CO)C(O)C2O)c(=O)[nH]c1=O (stereo not drawn),-1.9,-14.3,11.1,i,-9.6,-9.8
CC(=O)N1CCOc2ccc(S(=O)(=O)NCc3ccc(F)cc3)cc21,-1.4,-1.2,-0.2,i,3.2,-0.1
COc1ccc(OC)c(C2C3CN(C(C)C)CC=C3C(C#N)=C(N)C2(C#N)C#N)c1 (stereo not drawn),-1.4,-8.3,5.5,i,-10.4,10.7
SMILES,CHRM1 agonist,CHRM1 antagonist,CHRM1 PAM,Myeloid diff MLP,ATG4B inh,SKN-1 inh
Cc1ccc(OCCCCN2CCC(C)CC2)cc1,-9.6,3.8,-6.5,i,-3.3,-0.4
COc1ccccc1NS(=O)(=O)c1cc([N+](=O)[O-])ccc1N/N=C/c1c(C)[nH]c2ccccc12,5.1,8.5,0.3,+,14.8,15.8
Cc1cc(NC(=O)CSCC(=O)NCc2cccc(C(F)(F)F)c2)no1,-0.6,-11.9,2.2,i,8.0,-5.6
O=C1c2cccc3c(N4CCCCC4)ccc(c23)C(=O)N1c1ccccc1O,39.9*,43.5*,-12.9,+,0.9,-10.2
Cc1ccc2c(c1)[C@H]1[C@H](CO2)[C@H](c2ccccc2)[C@]2(C)C(=O)Nc3cc(F)c(F)cc3C(=O)N12,-9.0,41.5*,-30.7,i,-12.9,4.3
O=C1CN(C(=O)c2ccc(Br)o2)C(c2ccccc2)c2cc(Br)ccc2N1 (stereo not drawn),-1.3,-0.6,3.0,i,-16.1,58.9*
O=C1/C(=C\c2ccc(O)cc2)SC(=S)N1Cc1ccccc1,3.3,-7.7,13.1,+,3.1,-0.9
Cc1ccc(NS(=O)(=O)c2ccc(OCC(=O)N3CCOCC3)cc2)cc1,3.1,9.0,-8.4,i,-6.3,4.6
CN(C)CC(=O)N1c2ccccc2Sc2ccc(Cl)cc21,-9.8,98.9*,-27.9,i,-2.1,7.5
COc1ccccc1N1CCN(Cc2cn[nH]c2-c2ccc(F)cc2)CC1,44.5*,-19.3,15.7,i,-8.3,-3.5
C[C@@H]1C=C[C@](Cc2ccccc2)(C(=O)NCC2CC2)N1C(=O)c1ccccc1,-3.7,-4.3,3.0,i,1.7,35.5*
O=C1/C(=C\c2ccc(Br)o2)SC(=Nc2ccccc2)N1c1ccccc1,-2.6,-5.2,6.4,+,-6.2,0.3
CCCN1CCc2c(sc(NC(=O)c3ccc(S(=O)(=O)N4CCCC4)cc3)c2C(N)=O)C1,-2.6,-7.4,4.6,+,2.0,14.3
Cc1nn(-c2ccccc2)c(C)c1C(=O)OCC(=O)N1c2ccccc2NC(=O)C1(C)C,0.1,33.3*,-9.0,i,0.1,7.7
O=C(c1ccccc1)c1ccccc1NC(=O)C1CCCN1Cc1ccccc1 (stereo not drawn),-3.1,8.4,-2.3,i,12.9,5.9
CCOC(=O)c1cccc(Nc2nc(-c3cccnc3)nc3ccccc23)c1,-2.9,9.4,-13.2,+,-19.5,4.1
c1ccc(Nc2ccc3c4c(cccc24)CC3)cc1,42.5*,52.4*,-10.3,+,9.3,14.6
COc1ccccc1-c1sc2cc3c(cc2c1C#Cc1cncn1C)OCO3,-7.4,-3.9,3.9,i,1.1,5.1
O=C(Nc1ccccc1)c1cc(C2CCCN(C(=O)CCc3ccccc3)C2)on1 (stereo not drawn),-4.3,-12.2,0.3,i,/,-6.6
CCCCn1c(NC(=O)c2ccco2)c(S(=O)(=O)c2ccc(C)cc2)c2nc3ccccc3nc21,-5.8,4.0,0.8,+,-3.2,17.6
COc1ccc2c(C)cc(SCC(=O)N(C)C3CCS(=O)(=O)C3)nc2c1 (stereo not drawn),-5.4,-2.0,4.7,+,-6.5,11.8
CC(=O)c1ccc(S(=O)(=O)N(C)CCCC(=O)N(C)Cc2c(F)cccc2Cl)cc1,-10.8,-4.6,6.3,i,1.8,0.3

# Screens: PubChem BioAssay, several laboratories
